# Results from PubChem BioAssay (NCI).
# The panel holds about 79,000 compounds, 15% with a hit somewhere; the sample as a whole holds those more often. Values without a mark were called inactive. Activity calls are given as the source filed them. Cut-off read from the data, not from the text of the source: active = growth inhibition above about 70%; inactive = the rest.
# How the values were obtained:
# [1] = NCI Yeast Anticancer Drug Screen. Data for the rad52 strain (AID 147);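 note: 0% = growth of vehicle-treated control cultures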; conditions: S. cerevisiae rad52 mutant growth inhibition, hits give high values
# Outline: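 Yeast strain carrying a DNA damage repair alteration was exposed to test compounds. Growth inhibition was measured relative to vehicle-treated controls.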
# [2] = NCI Yeast Anticancer Drug Screen. Data for the wt1 strain (AID 149);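 note: 0% = growth of vehicle-treated wt1 cultures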; conditions: S. cerevisiae wt1 strain (SPY 50644) growth inhibition, hits give high values
# Outline: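 Each compound is tested on wt1 yeast and the loss of growth versus vehicle gives the inhibition value.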
# [3] = NCI Yeast Anticancer Drug Screen. Data for the rad50EPP+ strain (AID 151);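 note: 0% = growth of vehicle-treated control cultures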; conditions: S. cerevisiae rad50 mutant strain, hits give high values
# Outline: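 Yeast strain carrying rad50 alteration (rad50EPP+) exposed to compounds; growth inhibition measured relative to vehicle-treated controls.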
# [4] = NCI Yeast Anticancer Drug Screen. Data for the rad50 strain (AID 155);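 note: 0% = growth of vehicle-only cultures of the same strain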; conditions: S. cerevisiae rad50 strain growth inhibition, hits give high values
# Outline: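 Vehicle-treated cultures provide the reference for the growth inhibition reported for compound-exposed, repair-deficient yeast.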
# [5] = NCI Yeast Anticancer Drug Screen. Data for the mec2-1 strain (AID 157); conditions: S. cerevisiae mec2-1 strain, hits give high values
# Outline: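 mec2-1 yeast strain, carrying an alteration in DNA damage repair or cell cycle control, was exposed to compounds; growth inhibition was measured relative to vehicle-treated controls.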
# [6] = NCI Yeast Anticancer Drug Screen. Data for the rad14 strain (AID 159);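 note: 0% = growth of vehicle-treated control cultures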; conditions: S. cerevisiae rad14 strain growth inhibition, hits give high values
# Outline: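 Inhibition of growth is reported for a repair-deficient yeast mutant following compound treatment, calculated relative to cultures that received vehicle.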
# [7] = NCI Yeast Anticancer Drug Screen. Data for the sgs1 mgt1 strain (AID 161);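 note: 0% = growth of cultures given vehicle only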; conditions: S. cerevisiae sgs1 mgt1 strain, hits give high values
# Outline: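 Compounds are added to genetically altered yeast, and growth is compared with cultures given vehicle alone to give percent inhibition.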
# [8] = NCI Yeast Anticancer Drug Screen. Data for the CLN2oe strain (AID 163);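 note: 0% = growth of vehicle-only control cultures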; conditions: S. cerevisiae CLN2oe strain, hits give high values
# Outline: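 Yeast cells carrying a defined cell-cycle control alteration were exposed to test compounds. Growth inhibition was scored against vehicle-treated control cultures.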
# [9] = NCI Yeast Anticancer Drug Screen. Data for the cln2 rad14 strain (AID 165);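 note: 0% = growth equal to vehicle treated cultures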; conditions: S. cerevisiae cln2 rad14 strain, hits give high values
# Outline: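 Yeast carrying cln2 and rad14 alterations (cell cycle control and DNA damage repair) were exposed to compounds. Growth inhibition was measured against vehicle-treated controls.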
# [10] = NCI Yeast Anticancer Drug Screen. Data for the bub3 strain (AID 167); conditions: S. cerevisiae bub3 mutant strain, hits give high values
# Outline: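 Mutant yeast screening strain plus compound; vehicle-treated cultures serve as the 0% inhibition reference.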
# [11] = NCI Yeast Anticancer Drug Screen. Data for the wt2 strain (AID 169); conditions: S. cerevisiae wt2 strain growth inhibition, hits give high values
# Outline: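 Yeast cells were exposed to test compounds, and growth inhibition was measured relative to vehicle-treated controls.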
# [12] = NCI Yeast Anticancer Drug Screen. Data for the mlh1 strain (AID 171);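 note: 0% = growth of vehicle-treated control cultures of the same strain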; conditions: S. cerevisiae mlh1 strain growth inhibition, hits give high values
# Outline: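 Yeast carrying a defined genetic alteration in DNA damage repair or cell cycle control were exposed to test compounds. Growth inhibition was measured relative to vehicle-treated controls.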
# [13] = NCI Yeast Anticancer Drug Screen. Data for the sgs1 strain (AID 173);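 note: 0% = growth of vehicle-only control cultures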; conditions: S. cerevisiae sgs1 mutant, hits give high values
# Outline: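 Yeast mutant strains carrying defined defects in DNA damage repair or cell cycle control were exposed to test compounds. Growth inhibition was scored against vehicle-treated controls.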
# [14] = NCI Yeast Anticancer Drug Screen. Data for the mlh1 rad18 strain (AID 175); conditions: S. cerevisiae mlh1 rad18 strain growth inhibition, hits give high values
# Outline: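 Growth inhibition of the yeast strain was measured after compound exposure and expressed relative to vehicle-treated controls. The strain carries defined defects in DNA damage repair.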
# [15] = NCI Yeast Anticancer Drug Screen. Data for the rad18 strain (AID 177); conditions: S. cerevisiae rad18 mutant growth inhibition, hits give high values
# Outline: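 Yeast carrying a defined DNA damage repair alteration were exposed to compounds. Growth inhibition was expressed relative to vehicle-treated controls.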
# [16] = at 5.0 µM (retest, dose inferred, filed as 0.5)
# [17] = at 50.0 µM (retest, dose inferred, filed as 5.0)
structure (smiles),measurement,setting,value
Cc1onc(-c2ccccc2Cl)c1C1=N/C(=C/c2cc(Cl)cc(Cl)c2O)C(=O)O1,growth inhibition,[1]; at 1.2 µM,-36%
same,growth inhibition,[1]; at 3.7 µM,-39%
same,growth inhibition,[1]; at 11.0 µM,-35%
same,growth inhibition,[1]; at 33.0 µM,-42%
same,growth inhibition,[1]; at 100.0 µM,70% (active)
same,growth inhibition,[2]; at 1.2 µM,-3%
same,growth inhibition,[2]; at 3.7 µM,-26%
same,growth inhibition,[2]; at 11.0 µM,-26%
same,growth inhibition,[2]; at 33.0 µM,-16%
same,growth inhibition,[2]; at 100.0 µM,74% (active)
same,growth inhibition,[3]; at 1.2 µM,-22%
same,growth inhibition,[3]; at 3.7 µM,-28%
same,growth inhibition,[3]; at 11.0 µM,3%
same,growth inhibition,[3]; at 33.0 µM,-5%
same,growth inhibition,[3]; at 100.0 µM,-25%
same,growth inhibition,[4]; at 1.2 µM,-38%
same,growth inhibition,[4]; at 3.7 µM,-32%
same,growth inhibition,[4]; [16],33%
same,growth inhibition,[4]; at 11.0 µM,-35%
same,growth inhibition,[4]; at 33.0 µM,2%
same,growth inhibition,[4]; [17],90% (active)
same,growth inhibition,[4]; at 50.0 µM,79.3% (active)
same,growth inhibition,[4]; at 100.0 µM,69%
same,growth inhibition,[5]; at 1.2 µM,-32%
same,growth inhibition,[5]; at 3.7 µM,-35%
same,growth inhibition,[5]; [16],35%
same,growth inhibition,[5]; at 11.0 µM,-39%
same,growth inhibition,[5]; at 33.0 µM,-4%
same,growth inhibition,[5]; [17],90% (active)
same,growth inhibition,[5]; at 50.0 µM,60%
same,growth inhibition,[5]; at 100.0 µM,61%
same,growth inhibition,[6]; at 1.2 µM,-51%
same,growth inhibition,[6]; at 3.7 µM,-56%
same,growth inhibition,[6]; at 11.0 µM,-58%
same,growth inhibition,[6]; at 33.0 µM,-46%
same,growth inhibition,[6]; at 100.0 µM,59%
same,growth inhibition,[7]; [16],-9%
same,growth inhibition,[7]; [17],42%
same,growth inhibition,[7]; at 50.0 µM,78.6% (active)
same,growth inhibition,[8]; at 1.2 µM,-5%
same,growth inhibition,[8]; at 3.7 µM,-19%
same,growth inhibition,[8]; at 11.0 µM,-5%
same,growth inhibition,[8]; at 33.0 µM,26%
same,growth inhibition,[8]; at 100.0 µM,66%
same,growth inhibition,[9]; [16],72% (active)
same,growth inhibition,[9]; [17],60%
same,growth inhibition,[9]; at 50.0 µM,71.5% (active)
same,growth inhibition,[10]; at 1.2 µM,-55%
same,growth inhibition,[10]; at 3.7 µM,-40%
same,growth inhibition,[10]; [16],47%
same,growth inhibition,[10]; at 11.0 µM,-43%
same,growth inhibition,[10]; at 33.0 µM,-10%
same,growth inhibition,[10]; [17],65%
same,growth inhibition,[10]; at 50.0 µM,77.2% (active)
same,growth inhibition,[10]; at 100.0 µM,68%
same,growth inhibition,[11]; at 1.2 µM,-12%
same,growth inhibition,[11]; at 3.7 µM,-12%
same,growth inhibition,[11]; at 11.0 µM,-18%
same,growth inhibition,[11]; at 33.0 µM,11%
same,growth inhibition,[11]; at 100.0 µM,62%
same,growth inhibition,[12]; at 1.2 µM,-39%
same,growth inhibition,[12]; at 3.7 µM,-42%
same,growth inhibition,[12]; at 11.0 µM,-27%
same,growth inhibition,[12]; at 33.0 µM,3%
same,growth inhibition,[12]; at 100.0 µM,49%
same,growth inhibition,[13]; at 1.2 µM,-19%
same,growth inhibition,[13]; at 3.7 µM,-39%
same,growth inhibition,[13]; at 11.0 µM,-23%
same,growth inhibition,[13]; at 33.0 µM,11%
same,growth inhibition,[13]; at 100.0 µM,69%
same,growth inhibition,[14]; [16],42%
same,growth inhibition,[14]; [17],46%
same,growth inhibition,[14]; at 50.0 µM,75.6% (active)
same,growth inhibition,[15]; at 1.2 µM,-46%
same,growth inhibition,[15]; at 3.7 µM,-50%
same,growth inhibition,[15]; at 11.0 µM,-44%
same,growth inhibition,[15]; at 33.0 µM,-21%
same,growth inhibition,[15]; at 100.0 µM,58%
CCNc1ccc2c(c1)C(=O)N(OS(C)(=O)=O)C2=O,growth inhibition,[1]; at 1.2 µM,1%
same,growth inhibition,[1]; at 3.7 µM,1%
same,growth inhibition,[1]; at 11.0 µM,5%
same,growth inhibition,[1]; at 33.0 µM,23%
same,growth inhibition,[1]; at 100.0 µM,79% (active)
same,growth inhibition,[2]; at 1.2 µM,1%
same,growth inhibition,[2]; at 3.7 µM,5%
same,growth inhibition,[2]; at 11.0 µM,4%
same,growth inhibition,[2]; at 33.0 µM,10%
same,growth inhibition,[2]; at 100.0 µM,31%
same,growth inhibition,[3]; at 1.2 µM,7%
same,growth inhibition,[3]; at 3.7 µM,6%
same,growth inhibition,[3]; at 11.0 µM,7%
same,growth inhibition,[3]; at 33.0 µM,11%
same,growth inhibition,[3]; at 100.0 µM,27%
same,growth inhibition,[4]; at 1.2 µM,2%
same,growth inhibition,[4]; at 3.7 µM,2%
same,growth inhibition,[4]; [16],4%
same,growth inhibition,[4]; at 11.0 µM,8%
same,growth inhibition,[4]; at 33.0 µM,18%
same,growth inhibition,[4]; [17],18%
same,growth inhibition,[4]; at 50.0 µM,96.8% (active)
same,growth inhibition,[4]; at 100.0 µM,88% (active)
same,growth inhibition,[5]; at 1.2 µM,6%
same,growth inhibition,[5]; at 3.7 µM,10%
same,growth inhibition,[5]; [16],4%
same,growth inhibition,[5]; at 11.0 µM,14%
same,growth inhibition,[5]; at 33.0 µM,21%
same,growth inhibition,[5]; [17],23%
same,growth inhibition,[5]; at 50.0 µM,61%
same,growth inhibition,[5]; at 100.0 µM,7%
same,growth inhibition,[6]; at 1.2 µM,3%
same,growth inhibition,[6]; at 3.7 µM,0%
same,growth inhibition,[6]; at 11.0 µM,3%
same,growth inhibition,[6]; at 33.0 µM,16%
same,growth inhibition,[6]; at 100.0 µM,34%
same,growth inhibition,[7]; [16],3%
same,growth inhibition,[7]; [17],12%
same,growth inhibition,[7]; at 50.0 µM,85.6% (active)
same,growth inhibition,[8]; at 1.2 µM,5%
same,growth inhibition,[8]; at 3.7 µM,-6%
same,growth inhibition,[8]; at 11.0 µM,4%
same,growth inhibition,[8]; at 33.0 µM,15%
same,growth inhibition,[8]; at 100.0 µM,40%
same,growth inhibition,[9]; [16],8%
same,growth inhibition,[9]; [17],21%
same,growth inhibition,[9]; at 50.0 µM,69.6%
same,growth inhibition,[10]; at 1.2 µM,-2%
same,growth inhibition,[10]; at 3.7 µM,-2%
same,growth inhibition,[10]; [16],-1%
same,growth inhibition,[10]; at 11.0 µM,0%
same,growth inhibition,[10]; at 33.0 µM,8%
same,growth inhibition,[10]; [17],12%
same,growth inhibition,[10]; at 50.0 µM,24.5%
same,growth inhibition,[10]; at 100.0 µM,26%
same,growth inhibition,[11]; at 1.2 µM,0%
same,growth inhibition,[11]; at 3.7 µM,1%
same,growth inhibition,[11]; at 11.0 µM,1%
same,growth inhibition,[11]; at 33.0 µM,6%
same,growth inhibition,[11]; at 100.0 µM,41%
same,growth inhibition,[12]; at 1.2 µM,3%
same,growth inhibition,[12]; at 3.7 µM,3%
same,growth inhibition,[12]; at 11.0 µM,5%
same,growth inhibition,[12]; at 33.0 µM,12%
same,growth inhibition,[12]; at 100.0 µM,42%
same,growth inhibition,[13]; at 1.2 µM,2%
same,growth inhibition,[13]; at 3.7 µM,3%
same,growth inhibition,[13]; at 11.0 µM,6%
same,growth inhibition,[13]; at 33.0 µM,15%
same,growth inhibition,[13]; at 100.0 µM,62%
same,growth inhibition,[14]; [16],-3%
same,growth inhibition,[14]; [17],23%
same,growth inhibition,[14]; at 50.0 µM,97% (active)
same,growth inhibition,[15]; at 1.2 µM,4%
same,growth inhibition,[15]; at 3.7 µM,2%
same,growth inhibition,[15]; at 11.0 µM,3%
same,growth inhibition,[15]; at 33.0 µM,14%
same,growth inhibition,[15]; at 100.0 µM,73% (active)
